Test results as given in the supplement of paper PMC11732987, “Enantioselective OTUD7B fragment discovery through chemoproteomics screening and high-throughput optimisation” (Communications Chemistry, 2025).

Key:
Experiment in all cases: log2 ratio of Biotin-Ahx-Ub-VS probe labelling (fragment/DMSO); higher = less target engagement (more negative = stronger competition), active = hit call of the paper (q ≤ 0.05, log2 ratio ≤ -1)
Conditions in all cases: compound concentration: 200 uM; treatment time: 3 h
USP42 = target: T1, USP42 (UniProt Q9H9J4)
T1 sequence (whole entry): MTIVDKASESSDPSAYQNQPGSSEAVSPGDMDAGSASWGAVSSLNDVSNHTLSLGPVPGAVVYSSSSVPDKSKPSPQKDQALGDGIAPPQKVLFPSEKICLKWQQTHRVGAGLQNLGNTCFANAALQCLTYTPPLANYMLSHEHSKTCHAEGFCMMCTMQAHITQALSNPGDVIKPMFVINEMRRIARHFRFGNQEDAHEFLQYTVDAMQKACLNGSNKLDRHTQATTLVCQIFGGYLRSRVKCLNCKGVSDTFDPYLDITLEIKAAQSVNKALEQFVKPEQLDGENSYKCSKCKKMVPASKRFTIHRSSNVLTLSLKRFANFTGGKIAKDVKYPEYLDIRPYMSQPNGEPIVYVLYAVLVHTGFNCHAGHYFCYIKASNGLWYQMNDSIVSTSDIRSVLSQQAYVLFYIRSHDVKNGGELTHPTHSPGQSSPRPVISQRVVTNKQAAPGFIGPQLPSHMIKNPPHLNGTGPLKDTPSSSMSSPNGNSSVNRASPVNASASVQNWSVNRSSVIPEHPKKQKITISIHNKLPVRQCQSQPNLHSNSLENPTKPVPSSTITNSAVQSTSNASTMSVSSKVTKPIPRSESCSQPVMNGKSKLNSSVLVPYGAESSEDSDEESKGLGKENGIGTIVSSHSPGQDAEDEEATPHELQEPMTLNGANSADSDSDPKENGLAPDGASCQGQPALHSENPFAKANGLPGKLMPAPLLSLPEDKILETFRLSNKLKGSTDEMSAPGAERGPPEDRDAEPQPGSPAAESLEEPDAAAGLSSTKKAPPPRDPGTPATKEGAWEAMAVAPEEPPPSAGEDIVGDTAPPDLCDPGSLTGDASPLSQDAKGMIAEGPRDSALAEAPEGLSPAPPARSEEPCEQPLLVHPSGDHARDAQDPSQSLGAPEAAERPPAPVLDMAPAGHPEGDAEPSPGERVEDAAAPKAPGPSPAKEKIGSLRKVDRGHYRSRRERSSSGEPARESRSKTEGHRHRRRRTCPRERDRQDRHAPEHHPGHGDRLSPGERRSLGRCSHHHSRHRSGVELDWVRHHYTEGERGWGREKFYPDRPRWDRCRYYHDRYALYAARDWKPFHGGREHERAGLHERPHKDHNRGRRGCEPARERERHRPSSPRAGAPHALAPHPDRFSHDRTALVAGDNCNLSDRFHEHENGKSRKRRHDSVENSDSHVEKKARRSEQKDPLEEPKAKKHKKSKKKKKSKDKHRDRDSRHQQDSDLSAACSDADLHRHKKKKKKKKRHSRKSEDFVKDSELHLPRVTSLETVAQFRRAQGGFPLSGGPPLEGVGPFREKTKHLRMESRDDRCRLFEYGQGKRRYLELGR
How it was run: (§1)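 Labelled DUBs were enriched with NeutrAvidin, digested with LysC and trypsin, and run by diaPASEF LC-MS/MS. The labelling used Biotin-Ahx-Ub-VS at 0.5 µM final for 1 h on HEK293T lysate (495 µg per sample) previously treated in triplicate with fragment at 200 µM or vehicle for 3 h. Values are average log2 fragment/vehicle ratios by unpaired t-test on global-median-normalised Spectronaut quantities of proteins with ≥2 unique peptides.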

USP46 = USP46 (UniProt P62068)
How it was run: as §1

USP47 = target: T2, USP47 (UniProt Q96K76)
T2 sequence (whole entry): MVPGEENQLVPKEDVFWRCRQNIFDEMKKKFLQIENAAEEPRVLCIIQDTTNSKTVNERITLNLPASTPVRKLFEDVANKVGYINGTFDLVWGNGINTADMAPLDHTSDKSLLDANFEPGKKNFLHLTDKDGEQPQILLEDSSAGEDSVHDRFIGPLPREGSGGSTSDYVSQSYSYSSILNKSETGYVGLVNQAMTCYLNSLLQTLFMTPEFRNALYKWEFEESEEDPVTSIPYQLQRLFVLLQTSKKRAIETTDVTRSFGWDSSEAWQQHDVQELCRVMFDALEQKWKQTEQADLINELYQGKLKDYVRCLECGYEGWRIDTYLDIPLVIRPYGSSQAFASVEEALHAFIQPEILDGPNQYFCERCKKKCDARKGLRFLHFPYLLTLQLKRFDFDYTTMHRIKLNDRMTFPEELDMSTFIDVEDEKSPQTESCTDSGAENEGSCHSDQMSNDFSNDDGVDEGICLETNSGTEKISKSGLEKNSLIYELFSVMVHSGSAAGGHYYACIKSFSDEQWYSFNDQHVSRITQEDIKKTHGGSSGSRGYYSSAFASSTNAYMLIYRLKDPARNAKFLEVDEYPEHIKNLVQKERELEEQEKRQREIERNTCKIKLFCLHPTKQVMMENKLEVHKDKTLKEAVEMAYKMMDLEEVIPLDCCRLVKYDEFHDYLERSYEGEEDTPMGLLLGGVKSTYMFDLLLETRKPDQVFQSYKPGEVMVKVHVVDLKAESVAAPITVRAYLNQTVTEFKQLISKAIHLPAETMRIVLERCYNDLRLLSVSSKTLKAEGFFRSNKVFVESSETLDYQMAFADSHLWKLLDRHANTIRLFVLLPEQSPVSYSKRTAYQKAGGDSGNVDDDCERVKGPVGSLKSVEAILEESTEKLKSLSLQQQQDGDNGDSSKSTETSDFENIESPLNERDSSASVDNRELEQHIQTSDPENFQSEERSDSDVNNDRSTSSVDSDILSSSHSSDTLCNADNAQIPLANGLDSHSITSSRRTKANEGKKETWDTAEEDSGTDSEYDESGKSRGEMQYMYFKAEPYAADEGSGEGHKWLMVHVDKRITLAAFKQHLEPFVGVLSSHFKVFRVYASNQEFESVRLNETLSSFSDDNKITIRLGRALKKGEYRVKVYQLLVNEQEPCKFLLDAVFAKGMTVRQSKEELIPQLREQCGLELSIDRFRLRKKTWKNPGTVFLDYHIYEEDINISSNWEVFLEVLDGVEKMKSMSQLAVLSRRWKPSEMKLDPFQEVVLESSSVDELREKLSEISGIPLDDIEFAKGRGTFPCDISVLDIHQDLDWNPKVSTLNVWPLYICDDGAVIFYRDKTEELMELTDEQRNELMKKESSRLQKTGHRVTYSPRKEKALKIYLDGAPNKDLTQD
How it was run: as §1

USP48 = target: T3, USP48 (UniProt Q86UV5)
T3 sequence (whole entry): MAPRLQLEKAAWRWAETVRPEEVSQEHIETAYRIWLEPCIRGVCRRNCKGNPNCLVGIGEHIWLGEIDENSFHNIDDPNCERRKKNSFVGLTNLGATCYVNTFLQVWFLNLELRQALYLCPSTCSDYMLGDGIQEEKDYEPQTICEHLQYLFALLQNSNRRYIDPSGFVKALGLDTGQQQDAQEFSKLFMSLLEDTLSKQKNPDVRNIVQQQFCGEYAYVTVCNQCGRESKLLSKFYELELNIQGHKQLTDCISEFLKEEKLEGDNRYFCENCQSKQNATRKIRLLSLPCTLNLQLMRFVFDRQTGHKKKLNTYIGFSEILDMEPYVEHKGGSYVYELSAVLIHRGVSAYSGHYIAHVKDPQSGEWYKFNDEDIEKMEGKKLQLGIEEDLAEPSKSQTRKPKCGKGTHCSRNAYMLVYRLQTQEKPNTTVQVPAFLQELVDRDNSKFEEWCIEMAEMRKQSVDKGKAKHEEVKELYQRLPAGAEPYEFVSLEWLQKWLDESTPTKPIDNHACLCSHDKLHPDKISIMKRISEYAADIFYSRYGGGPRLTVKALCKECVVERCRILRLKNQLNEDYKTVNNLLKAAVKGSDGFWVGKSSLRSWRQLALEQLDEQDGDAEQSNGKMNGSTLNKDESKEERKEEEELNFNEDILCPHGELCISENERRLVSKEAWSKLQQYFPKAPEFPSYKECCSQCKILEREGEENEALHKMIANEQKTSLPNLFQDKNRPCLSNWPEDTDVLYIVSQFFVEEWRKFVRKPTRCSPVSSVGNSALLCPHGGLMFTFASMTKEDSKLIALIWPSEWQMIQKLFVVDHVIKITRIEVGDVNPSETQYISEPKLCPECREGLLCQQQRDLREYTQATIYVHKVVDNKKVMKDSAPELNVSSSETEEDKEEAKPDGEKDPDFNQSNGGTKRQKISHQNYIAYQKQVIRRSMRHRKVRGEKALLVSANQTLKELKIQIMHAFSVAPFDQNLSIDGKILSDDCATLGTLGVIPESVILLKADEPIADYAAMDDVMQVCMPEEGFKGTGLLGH
How it was run: as §1

USP5 = target: T4, USP5 (UniProt P45974)
T4 sequence (whole entry): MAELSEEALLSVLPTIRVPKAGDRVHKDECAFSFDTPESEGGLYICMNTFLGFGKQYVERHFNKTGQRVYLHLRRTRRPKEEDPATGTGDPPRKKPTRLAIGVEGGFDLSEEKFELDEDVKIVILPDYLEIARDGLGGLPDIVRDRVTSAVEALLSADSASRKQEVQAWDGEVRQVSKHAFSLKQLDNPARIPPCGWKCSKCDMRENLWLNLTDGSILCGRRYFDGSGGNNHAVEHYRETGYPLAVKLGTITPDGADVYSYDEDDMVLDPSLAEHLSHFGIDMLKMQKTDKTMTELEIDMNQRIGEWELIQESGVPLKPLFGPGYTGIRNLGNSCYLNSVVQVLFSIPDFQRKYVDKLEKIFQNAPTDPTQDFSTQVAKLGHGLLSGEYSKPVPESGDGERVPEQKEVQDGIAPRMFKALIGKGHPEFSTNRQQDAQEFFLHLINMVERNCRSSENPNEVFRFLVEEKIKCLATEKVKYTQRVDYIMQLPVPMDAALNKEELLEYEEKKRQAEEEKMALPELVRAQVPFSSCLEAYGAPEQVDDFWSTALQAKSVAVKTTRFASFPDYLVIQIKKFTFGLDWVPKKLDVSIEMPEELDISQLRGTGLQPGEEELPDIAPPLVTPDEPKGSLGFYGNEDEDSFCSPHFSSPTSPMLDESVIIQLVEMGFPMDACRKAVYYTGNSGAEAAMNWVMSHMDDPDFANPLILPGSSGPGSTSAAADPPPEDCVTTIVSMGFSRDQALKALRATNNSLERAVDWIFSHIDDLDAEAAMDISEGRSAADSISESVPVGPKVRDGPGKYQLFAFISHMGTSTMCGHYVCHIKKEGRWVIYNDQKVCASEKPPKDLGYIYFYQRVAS
How it was run: as §1

USP54 = USP54 (UniProt Q70EL1)
How it was run: as §1

USP7 = USP7 (UniProt Q93009)
How it was run: as §1

USP8 = target: T5, USP8 (UniProt P40818)
T5 sequence (whole entry): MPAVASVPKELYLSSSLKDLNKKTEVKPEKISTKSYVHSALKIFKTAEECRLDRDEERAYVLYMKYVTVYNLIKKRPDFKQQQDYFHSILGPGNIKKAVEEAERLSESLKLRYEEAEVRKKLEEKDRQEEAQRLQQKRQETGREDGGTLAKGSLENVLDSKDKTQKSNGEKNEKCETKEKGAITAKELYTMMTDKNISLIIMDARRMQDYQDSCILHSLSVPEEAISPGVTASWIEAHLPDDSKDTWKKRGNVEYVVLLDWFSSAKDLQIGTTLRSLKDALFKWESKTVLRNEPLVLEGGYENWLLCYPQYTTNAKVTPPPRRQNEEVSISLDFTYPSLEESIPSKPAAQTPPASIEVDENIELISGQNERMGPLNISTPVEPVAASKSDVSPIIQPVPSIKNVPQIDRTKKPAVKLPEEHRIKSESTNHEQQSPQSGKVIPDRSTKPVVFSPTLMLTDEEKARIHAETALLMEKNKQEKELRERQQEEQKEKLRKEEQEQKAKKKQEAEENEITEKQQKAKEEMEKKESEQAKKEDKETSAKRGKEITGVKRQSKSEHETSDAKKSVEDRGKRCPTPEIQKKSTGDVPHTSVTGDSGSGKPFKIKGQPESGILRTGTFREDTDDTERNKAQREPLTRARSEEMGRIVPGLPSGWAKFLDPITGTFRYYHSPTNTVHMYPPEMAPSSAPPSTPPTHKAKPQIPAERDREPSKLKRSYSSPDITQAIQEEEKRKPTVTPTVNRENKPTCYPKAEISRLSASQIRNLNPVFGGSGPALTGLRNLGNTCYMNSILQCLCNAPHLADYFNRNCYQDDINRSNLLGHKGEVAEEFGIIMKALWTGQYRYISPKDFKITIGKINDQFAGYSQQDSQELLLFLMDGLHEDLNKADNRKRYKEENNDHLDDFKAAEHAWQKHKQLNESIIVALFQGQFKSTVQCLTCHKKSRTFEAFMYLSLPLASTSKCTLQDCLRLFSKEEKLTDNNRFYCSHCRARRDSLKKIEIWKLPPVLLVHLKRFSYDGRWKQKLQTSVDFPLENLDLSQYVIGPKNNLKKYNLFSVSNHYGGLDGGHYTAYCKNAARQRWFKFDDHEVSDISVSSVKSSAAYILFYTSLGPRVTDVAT
How it was run: as §1

USP9X = USP9X (UniProt Q93008)
How it was run: as §1

UniProt O00487 = target: UniProt O00487
How it was run: as §1

Measured: log2 ratio of Biotin-Ahx-Ub-VS probe labelling

USP54, sequence (Q70EL1 whole entry): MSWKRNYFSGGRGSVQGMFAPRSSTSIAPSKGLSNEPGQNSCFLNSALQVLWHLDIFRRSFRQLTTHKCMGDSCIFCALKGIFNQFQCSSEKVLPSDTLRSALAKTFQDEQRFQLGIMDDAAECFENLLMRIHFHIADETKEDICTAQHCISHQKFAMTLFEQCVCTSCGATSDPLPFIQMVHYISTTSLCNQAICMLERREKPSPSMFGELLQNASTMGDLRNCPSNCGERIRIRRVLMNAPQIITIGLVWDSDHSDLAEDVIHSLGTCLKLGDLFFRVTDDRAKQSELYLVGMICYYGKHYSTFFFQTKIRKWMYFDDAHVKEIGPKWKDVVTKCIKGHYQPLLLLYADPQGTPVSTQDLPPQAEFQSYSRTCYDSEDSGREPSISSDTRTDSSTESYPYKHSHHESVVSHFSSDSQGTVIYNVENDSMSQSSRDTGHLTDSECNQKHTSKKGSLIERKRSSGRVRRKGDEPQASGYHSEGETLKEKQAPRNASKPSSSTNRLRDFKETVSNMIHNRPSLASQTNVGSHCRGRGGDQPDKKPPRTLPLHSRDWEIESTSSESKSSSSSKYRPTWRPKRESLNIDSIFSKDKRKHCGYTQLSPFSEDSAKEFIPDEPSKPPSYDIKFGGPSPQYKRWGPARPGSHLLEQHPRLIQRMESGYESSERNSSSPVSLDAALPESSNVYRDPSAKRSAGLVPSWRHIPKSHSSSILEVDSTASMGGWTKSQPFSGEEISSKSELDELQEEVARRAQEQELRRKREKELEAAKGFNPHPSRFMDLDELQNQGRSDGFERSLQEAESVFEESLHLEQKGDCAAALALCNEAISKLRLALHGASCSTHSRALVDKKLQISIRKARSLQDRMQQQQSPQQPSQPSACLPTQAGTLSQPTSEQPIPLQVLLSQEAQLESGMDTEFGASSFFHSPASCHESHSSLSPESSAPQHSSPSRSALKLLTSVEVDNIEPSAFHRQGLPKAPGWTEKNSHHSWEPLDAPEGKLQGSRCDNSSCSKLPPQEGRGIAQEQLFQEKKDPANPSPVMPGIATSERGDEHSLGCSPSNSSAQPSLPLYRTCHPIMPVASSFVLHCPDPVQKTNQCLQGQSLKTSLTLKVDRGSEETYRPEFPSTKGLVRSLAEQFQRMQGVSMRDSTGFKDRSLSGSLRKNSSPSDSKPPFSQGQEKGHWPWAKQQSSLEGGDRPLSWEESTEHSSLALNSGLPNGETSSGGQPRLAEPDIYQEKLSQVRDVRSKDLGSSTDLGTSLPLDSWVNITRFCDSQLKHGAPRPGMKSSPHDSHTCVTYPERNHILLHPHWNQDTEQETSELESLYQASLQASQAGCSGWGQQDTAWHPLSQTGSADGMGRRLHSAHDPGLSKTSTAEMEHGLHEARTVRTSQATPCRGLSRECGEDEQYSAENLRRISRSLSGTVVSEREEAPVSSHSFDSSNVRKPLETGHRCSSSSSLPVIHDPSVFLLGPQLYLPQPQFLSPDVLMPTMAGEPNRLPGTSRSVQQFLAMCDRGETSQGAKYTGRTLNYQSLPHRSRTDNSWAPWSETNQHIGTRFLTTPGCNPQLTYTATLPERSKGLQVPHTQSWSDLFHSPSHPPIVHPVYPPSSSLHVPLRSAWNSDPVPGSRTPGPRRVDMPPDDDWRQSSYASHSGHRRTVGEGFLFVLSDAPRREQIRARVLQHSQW
USP46, sequence (P62068 whole entry): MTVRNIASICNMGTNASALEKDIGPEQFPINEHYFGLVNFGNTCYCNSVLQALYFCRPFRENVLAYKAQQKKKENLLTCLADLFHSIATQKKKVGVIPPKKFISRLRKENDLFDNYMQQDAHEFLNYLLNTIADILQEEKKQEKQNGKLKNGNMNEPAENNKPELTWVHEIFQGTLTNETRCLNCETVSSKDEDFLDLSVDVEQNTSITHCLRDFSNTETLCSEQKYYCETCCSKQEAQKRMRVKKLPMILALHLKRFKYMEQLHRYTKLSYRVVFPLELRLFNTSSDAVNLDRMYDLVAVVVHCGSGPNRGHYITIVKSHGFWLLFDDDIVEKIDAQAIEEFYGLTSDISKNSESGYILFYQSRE
UniProt O00487, sequence (O00487 whole entry): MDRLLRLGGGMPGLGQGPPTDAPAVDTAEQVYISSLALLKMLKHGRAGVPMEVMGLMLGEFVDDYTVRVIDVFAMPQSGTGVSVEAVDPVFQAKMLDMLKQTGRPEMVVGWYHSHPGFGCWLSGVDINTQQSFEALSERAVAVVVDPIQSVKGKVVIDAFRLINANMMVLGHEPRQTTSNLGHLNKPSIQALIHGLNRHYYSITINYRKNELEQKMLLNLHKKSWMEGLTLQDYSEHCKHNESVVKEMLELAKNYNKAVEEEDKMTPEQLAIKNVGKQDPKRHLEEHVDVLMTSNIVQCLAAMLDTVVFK
USP7, sequence (Q93009 whole entry, looked up): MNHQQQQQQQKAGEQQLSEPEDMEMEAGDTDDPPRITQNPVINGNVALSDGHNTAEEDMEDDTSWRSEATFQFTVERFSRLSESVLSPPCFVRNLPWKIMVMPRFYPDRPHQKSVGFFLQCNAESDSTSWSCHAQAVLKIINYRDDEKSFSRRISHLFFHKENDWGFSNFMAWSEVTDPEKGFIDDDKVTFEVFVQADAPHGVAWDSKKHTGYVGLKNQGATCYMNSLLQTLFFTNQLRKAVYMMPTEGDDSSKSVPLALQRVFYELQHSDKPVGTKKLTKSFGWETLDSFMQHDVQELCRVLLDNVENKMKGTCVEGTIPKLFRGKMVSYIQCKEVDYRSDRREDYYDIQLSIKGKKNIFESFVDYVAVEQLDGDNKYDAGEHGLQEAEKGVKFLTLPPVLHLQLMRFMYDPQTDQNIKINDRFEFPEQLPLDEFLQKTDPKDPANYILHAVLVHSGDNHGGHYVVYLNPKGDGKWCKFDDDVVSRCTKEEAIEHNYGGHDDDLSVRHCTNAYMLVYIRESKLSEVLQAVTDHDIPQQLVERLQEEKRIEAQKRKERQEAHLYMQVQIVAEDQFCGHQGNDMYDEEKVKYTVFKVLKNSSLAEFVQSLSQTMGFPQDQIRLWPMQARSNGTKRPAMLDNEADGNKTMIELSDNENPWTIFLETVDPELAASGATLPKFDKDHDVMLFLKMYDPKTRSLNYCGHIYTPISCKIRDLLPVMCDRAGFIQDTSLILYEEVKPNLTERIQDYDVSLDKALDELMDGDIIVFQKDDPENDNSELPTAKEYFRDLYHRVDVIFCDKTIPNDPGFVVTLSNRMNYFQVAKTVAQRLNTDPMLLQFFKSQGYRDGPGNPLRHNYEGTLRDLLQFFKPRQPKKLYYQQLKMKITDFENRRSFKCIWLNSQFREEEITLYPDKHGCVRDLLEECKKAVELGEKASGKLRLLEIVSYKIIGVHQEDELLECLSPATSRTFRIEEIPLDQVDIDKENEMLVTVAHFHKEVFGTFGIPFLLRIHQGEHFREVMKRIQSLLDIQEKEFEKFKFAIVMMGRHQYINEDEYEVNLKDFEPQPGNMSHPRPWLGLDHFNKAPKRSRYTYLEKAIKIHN

Cc1ncc2c(n1)CCN(C(=O)CCl)C2
inactive: USP42 0.492 | USP46 -0.138 | USP47 0.296 | USP48 -0.0668 | USP5 -0.217 | USP54 -0.303 | USP7 -0.49 | USP8 -0.102 | USP9X -0.246 | UniProt O00487 0.0218
